Screens from PubChem.
Shown are actives, neighbours in structure and some others; about 1% of the full set was active somewhere.
TR SRC2 fluor cs: alters Texas Red total fluorescence, flagging assay interference | TRb/SRC2 Texas Red total fluorescence interference | Potency, µM (highest dose often 106 µM), for inactives: top-dose fluorescence change, negative = quenching | 0.29% of 280,000 active | AID 1479; active = well fitted curve in either direction with a large enough effect; also: potency is read from the fitted curve at half-maximal effect; % is scaled to controls: 0 for no effect and ±100 for the full control effect
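Human TRb ligand-binding domain at 0.6 uM with 20 nM Texas Red SRC2 peptide in Tris buffer containing 1 uM T3 and 5% DMSO, incubated with compound 5 h at ambient temperature. Total fluorescence (555/632 nm) calculated as parallel + 2 × perpendicular.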
Coupling enz: inhibits coupling enzyme system, counter-screen for aldolase hits; coupling enzyme system counterscreen, AmpLite Red fluorescence; activity change, negative = inhibition, % at 58.2 µM, hits read low; 0.67% of 290,000 active; in the data active = activity change below about -30%; also: % is scaled to controls: 0 for no effect and ±100 for the full control effect
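Compounds tested against the coupling enzymes alone at 57.5 uM final; readout was AmpLite Red fluorescence (525/598 nm) after 20 min at RT.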
NPSR antagonist: blocks cAMP signaling of the human neuropeptide S receptor; Q6W5P4; CHO-NPSR cells, cAMP TR-FRET, antagonist mode; Potency, µM (titrated, usually from 38.3 µM), without a hit: at the highest dose activity change, negative = inhibition, most hits filed as inhibitors; 1% of 220,000 active; also: potency is read from the fitted curve at half-maximal effect; % is scaled to controls: 0 for no effect and ±100 for the full control effect; nearly all actives have a fitted effect of over 50% in size
Target sequence (Q6W5P4 whole entry, looked up): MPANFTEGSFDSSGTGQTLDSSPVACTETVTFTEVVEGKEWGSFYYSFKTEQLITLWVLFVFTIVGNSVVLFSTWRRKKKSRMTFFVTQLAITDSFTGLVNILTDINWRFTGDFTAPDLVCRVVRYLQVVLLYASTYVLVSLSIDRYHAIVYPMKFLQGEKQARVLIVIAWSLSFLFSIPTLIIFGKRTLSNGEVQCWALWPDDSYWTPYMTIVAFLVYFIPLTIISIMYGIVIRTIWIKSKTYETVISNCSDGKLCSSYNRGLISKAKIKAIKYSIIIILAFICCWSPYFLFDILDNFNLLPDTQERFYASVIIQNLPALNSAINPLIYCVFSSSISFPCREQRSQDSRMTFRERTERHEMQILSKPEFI
TCR act: activates T cell receptor signaling; AID 504894; primary human leukocytes, anti-CD3, IL-2 HTRF, 48 h; Potency, µM (series often up to 9.22 µM), for the others: at the highest dose activation of IL-2 secretion, usual class: activators; 330,000 tested, under 10 active; also: % of control where 0% means no effect
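Activity was scored as IL-2 release from primary human leukocytes given only a TCR signal (a-CD3 beads) plus compound for 48 hr. Detection used a two-antibody HTRF format read at 665nm.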
TSHR antag: antagonists of human thyroid stimulating hormone receptor | 0.2% of 330,000 active | AID 504810 | activity change, negative = inhibition, % at 11.5 µM | TSHR-expressing cells, TSH-stimulated cAMP HTRF, 2 h; hits give low values;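 active = activity change below a set negative limit, meaning inhibition stronger than a set level, cut at about -70% in these data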; also: % is scaled to controls: 0 for no effect and ±100 for the full control effect
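TSHR-expressing cells were treated with compounds, then stimulated with TSH at EC80 (4nM final) for 2 hours at 37 deg C. Cellular cAMP was measured by HTRF competition between lysate cAMP and cAMP-d2 for a cryptate-labelled anti-cAMP antibody.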
TRb-SRC2 inh: inhibitors of human thyroid hormone receptor beta-SRC2 interaction; P10828; Potency, µM (titrated, usually from 106 µM), inactives show top-dose activity change, negative = inhibition, hits mostly inhibitors; 0.065% of 280,000 active; AID 1469; TRbeta-SRC2 peptide binding, fluorescence polarization; receptor liganded with 1 µM T3;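 also: potency is read from the fitted curve at half-maximal effect; plate controls were bound peptide for no effect and peptide without receptor for full effect; nearly all actives have a fitted effect of over 50% in size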
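Fluorescence polarization of 20 nM Texas Red SRC2 peptide with 0.6 uM human TRb ligand-binding domain, in Tris buffer with 1uM T3 and 5% DMSO. Incubated 5 hr ambient; normalized to unbound and bound controls.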
The depositor's hits bear a star; ? = inconclusive; · = no result shown; [ ] = dose if it differs, or a comment. Unless noted, calls follow the shape of the dose curve; as a rule, active = well fitted curve in the direction sought with a large enough effect; inconclusive = small, poorly fitted or top-dose-only effect, or another doubt; inactive = no such curve, though single readings can be large; an effect the other way counts as inactive or inconclusive.

SMILES	TR SRC2 fluor cs	Coupling enz	NPSR antagonist	TCR act	TSHR antag	TRb-SRC2 inh
COc1ccccc1N1C(=O)Cc2ccccc2C1=O	·	-3	·	4%	-33	·
CC(=O)N(C1=C(N)C(=O)c2ccccc2C1=O)C(C)C	-1%	-43*	11%	·	-5	-5%
CCOc1ccc(/C=C/C(=O)Nc2ccc(C(N)=O)cc2)cc1OC	1%	-1	-5%	1%[46.1 µM]	6	-26%
Oc1c(C=NCc2ccc(F)cc2)[nH]c2ccc(Br)c(Cl)c12	-8%	-25	1%[46.1 µM]	·	0	4%
S=C(Nc1ccc2cn[nH]c2c1)Nc1ccccc1Cl	2%	-47*	7%	1%[46.1 µM]	5	6%
Cc1ccc(Nc2cc(C)nn2-c2nc(C)cc(C)n2)cc1	-4%	0	0.79µM*	-4%	17	-2%
Cc1ccc(C)c(NC(=O)C(c2ccccc2)N2Cc3ccccc3C2=O)c1 (configuration not stated)	100µM*[quencher]	·	·	·	·	-29%
CCc1c(C)c2ccc(O)c(CN3CCN(c4ccccc4)CC3)c2oc1=O	-1%	·	·	·	·	-4%
CC1Cc2ccccc2N1C(=O)CSc1nnc(NC(=O)Cc2cccs2)s1 (configuration not stated)	7%	4	13µM*	7%	0	2%
COc1ccc([N+](=O)[O-])cc1/C=N/NC(=O)CNC(=O)C(c1ccccc1)c1ccccc1	-15%	-30*	9%	0%[46.1 µM]	-4	6%
O=C1C(=O)c2ccc(-c3ccccc3)cc2-c2ccccc21	-2%	-72*	4µM*	1%[46.1 µM]	-5	?
Cc1[nH]c2ccc(F)cc2c1CCN(Cc1ccncc1)C(=S)Nc1ccc(F)cc1	1%	0	7.9µM*	-7%	10	-4%
Cc1cccc(NC2=C/C(=N/S(=O)(=O)c3cccs3)c3ccccc3C2=O)c1	-4%	3	5µM*	5%[46.1 µM]	16	-1%
CC(=O)OCCCNc1cc(Sc2nc3ccccc3s2)c2nonc2c1[N+](=O)[O-]	3%	-35*	?	-4%	-4	0%
COc1ccc2c(c1)Cc1sc(NC(=O)c3cccc(F)c3)nc1-2	-11%	·	·	·	·	5%
Cc1ccc(C(=O)N2CCn3c4c(c5cc(C)ccc53)CCCC42)cc1 (configuration not stated)	5%	·	·	·	·	1%
O=C1CCCC/C=C/CCCCCCCCCO1	0%[201 µM]	·	·	·	·	6%[201 µM]
O=[N+]([O-])c1ccc(Sc2cccc3cccnc23)c([N+](=O)[O-])c1	1%	-47*	3.2µM*	3%	1	-7%
O=C(O)c1ccccc1C(=O)Nc1n[nH]c(=S)s1	-7%	-70*	-5%[46.1 µM]	-1%	27	-4%
CCCC(=O)O[C@]1(C(=O)COC(C)=O)CC[C@H]2[C@@H]3C[C@H](F)C4=CC(=O)C=C[C@]4(C)[C@@]3(F)[C@@H](O)C[C@@]21C	1%	0	2.5µM*	-1%	-7	-4%
CCOC(=O)C1=C(Cc2ccc(C)cc2)C(=O)c2ccccc2C1=O	-3%	-47*	10µM*	·	-18	5%
COC1=C(N)C(=O)c2nc(-c3nc(C(=O)O)c(C)c(-c4ccc(OC)c(OC)c4O)c3N)ccc2C1=O	-5%	-64*	3%	-15%	-72*	-13%
Cc1cc2c3c(c1)C(C)(c1ccccc1)CC(C)(C)N3C(=O)C21C(C#N)=C(N)OC2=C1C(=O)CC(C)(C)C2 (configuration not stated)	1%	-7	10µM*	-1%	·	-25%
CN1CCc2nc(SCC(=O)Nc3cccc(F)c3)c(C#N)c(-c3cccs3)c2C1	-4%	-10	?	-2%	11	-3%
CC(C)c1ccc(NC(=O)[C@H]2O[C@@H]3OC(C)(C)O[C@@H]3[C@H]3OC(C)(C)O[C@H]32)cc1	-2%	·	·	·	·	-9%
O=C(Cc1ccccc1)Nc1cccc(N2C(=O)C=CC2=O)c1	0%	6	?	9%[46.1 µM]	-71*	0%
COC1=CC(=O)c2ccccc2C1=O	·	·	·	0%	35	·
